Results as given in PubChem BioAssay (NCI).
Compounds without any hit were thinned out: in the full panel of roughly 83,000, 20% have a hit.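 A percent growth of 40 corresponds to 60% growth inhibition; 0 means no net growth; -100 means all cells died. Active threshold: below 10.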 Activity calls are given as the source filed them.

Key:
Experiment in all cases: NCI-60 one-dose screen, 48 h (100 = growth as untreated, 0 = no growth, -100 = all killed)
Conditions in all cases: 10 µM unless noted
[1] = system: BT-549 breast
[2] = system: MDA-MB-435 melanoma
[3] = system: SW-620 colon
[4] = system: MCF7 breast
[5] = system: HCT-116 colon
[6] = system: HCC-2998 colon
[7] = system: KM12 colon

Measured: growth

c1ccc2cc(C[n+]3ccn(CCCCCCCn4cc[n+](Cc5ccc6ccccc6c5)c4)c3)ccc2c1
inactive: [1] 16.7% | [2] 32.7% | [3] 74.2% | [4] 35.1% | [5] 32.7% | [6] 49.3% | [7] 28.7%

Cc1cc2c(C#N)n3c(c2cc1C)C(=O)C(c1ccccc1)Oc1ccccc1-3 (centres undefined)
inactive: [1] 17% | [3] 47.3% | [4] 68.2% | [5] 12.8% | [7] 15.2%
active: [2] 0.71%

O=C(Nc1nc(-c2ccc(Cl)cc2)cs1)c1cc(O)c(O)c(O)c1
inactive: [1] 24.6% | [2] 41% | [3] 25.3% | [4] 28.3% | [5] 17.7% | [7] 51.3%

COc1cc(/C=C/C(=O)c2c(-c3ccc(F)cc3)nc3sc(C)nn23)cc(OC)c1OC
inactive: [1] 12% | [2] 11.9% | [3] 19.2% | [4] 14.3% | [5] 14.7% | [7] 21.8%

COc1ccc(-c2cc(C(=O)Nc3nc4cc(C)c(C)cc4s3)nc3cc(-c4ccccc4)nn23)cc1OC
inactive: [1] 122% | [2] 96.8% | [3] 47.3% | [4] 99% | [5] 108% | [6] 99.7% | [7] 112%

c1ccc(-c2nn[nH]n2)c(-c2ccc(CN3CCN(c4nsc5ccccc45)CC3)cc2)c1
inactive: [1] 106% | [2] 92.2% | [3] 88.7% | [4] 85.6% | [5] 76.9% | [7] 101%

Cc1cccc(Cl)c1NC(=O)c1ccc2nc(NC(=O)NC3CC(C)(C)NC(C)(C)C3)sc2c1
inactive: [1] 95% | [2] 90% | [3] 110% | [4] 86.5% | [5] 89.1% | [6] 96.5% | [7] 110%

COc1cc(/C=C/C(=O)c2c(-c3ccc(Cl)cc3)nc3sc(C)nn23)cc(OC)c1OC
inactive: [1] 79.3% | [2] 73.9% | [3] 59.6% | [4] 38.1% | [5] 50.2% | [7] 73.6%

COc1cc(/C=C/C(=O)Nc2ccc3c(c2)/C(=C\c2cccn2C)C(=O)N3)cc(OC)c1OC
inactive: [1] 46.6% | [2] 59.9% | [3] 83.1% | [5] 37.3% | [7] 33.8%
active: [4] 1.79%

Cc1nn(-c2ccccc2)c2ncc3c(c12)C(=O)N(Cc1ccccc1)C3=O
inactive: [1] 76.4% | [2] 90.7% | [3] 61% | [4] 58.8% | [5] 10.5% | [6] 63% | [7] 85.8%

O=[N+]([O-])c1ccc(Oc2cccc(C(F)(F)F)c2)c([N+](=O)[O-])c1
inactive: [3] 13.5% | [4] 112% | [6] 92.5% | [7] 86.2%
active: [1] 3.1% | [2] -16.6% | [5] 3.46%

Nc1ncc(-c2cnn(C3CCNCC3)c2)cc1-c1nc2cc(Cl)ccc2o1
inactive: [1] 61.3%
active: [2] -100% | [3] -100% | [4] -93.3% | [5] -100% | [6] -100% | [7] -100%

O=c1cc(-c2cccnc2)oc2c1ccc1ccccc12
inactive: [1] 81.1% | [2] 67% | [3] 81.5% | [4] 73.6% | [5] 55.7% | [6] 89.2% | [7] 95.8%

O=C(/C(=N/O)S(=O)(=O)c1ccccc1)c1cccs1
inactive: [1] 103% | [2] 105% | [3] 117% | [4] 98% | [5] 96.4% | [6] 93.2% | [7] 107%

CN=C(NC)N/N=C(C)\C=N\NC(=NC)NC
inactive: [1] 110% | [2] 104% | [3] 99.5% | [4] 104% | [5] 105% | [6] 110% | [7] 104%
